Measurements published in PubChem BioAssay (NCATS).
Records with an inconclusive call do not appear. A call without a number means that no potency is given here. The source made the active and inactive calls. Calls come from the whole dose curve.

How the values were obtained:
[1] = Primary qHTS for inhibitors of SARS-S pseudo-typed particle cell entry (AID 1479145); conditions: SARS-S pseudotyped particle cell entry, luciferase reporter; series mostly up to 57.1 µM; note: nearly all actives have a fitted effect of over 45% in size; note: potency is the fitted concentration of half-maximal effect
[2] = Primary qHTS for Huh7 cytotoxicity: counterscreen for inhibitors of MERS-S pseudotyped particle cell entry (AID 1479147); conditions: cell viability read-out; series mostly up to 57.1 µM; note: potency is the fitted concentration of half-maximal effect
[3] = Primary qHTS for inhibitors of MERS-S pseudo-typed particle cell entry (AID 1479149); conditions: MERS-S pseudotyped particle entry, luciferase; series mostly up to 57.1 µM; note: nearly all actives have a fitted effect of over 60% in size; note: potency is the fitted concentration of half-maximal effect
[4] = Primary qHTS for Vero E6 cytotoxicity: counterscreen for inhibitors of SARS-S pseudo-typed particle cell entry (AID 1479150); conditions: cell viability; series mostly up to 57.1 µM; note: potency is the fitted concentration of half-maximal effect
[5] = Confirmatory qHTS for VERO E6 Cytotoxicity Assay: Counterscreen for SARS-CoV-2 CPE Assay (AID 1508605); conditions: cell viability luminescence; series mostly up to 20 µM; note: nearly all actives have a fitted effect of over 60% in size

## O=C(O)c1ccc(OCCCOc2ccc(C(=O)O)cc2)cc1
[1]
  Potency: inactive
[2]
  Potency: inactive
[3]
  Potency: inactive
[4]
  Potency: inactive

## CCOCC(O)COc1ccc(NC(=O)CC[S+](C)C)cc1 (stereo not drawn)
[1]
  Potency: inactive
[2]
  Potency: inactive
[3]
  Potency: inactive
[4]
  Potency: inactive

## Brc1c(NC2=NCCN2)ccc2nccnc12
[1]
  Potency: inactive
[2]
  Potency: inactive
[3]
  Potency: inactive
[4]
  Potency: inactive

## NS(=O)(=O)c1ccc(N2CCCCS2(=O)=O)cc1
[1]
  Potency: inactive
[2]
  Potency: inactive
[3]
  Potency: inactive
[4]
  Potency: inactive

## CCOC(=O)[C@H](CCc1ccccc1)N[C@H]1CCc2ccccc2N(CC(=O)O)C1=O
[1]
  Potency: inactive
[2]
  Potency: inactive
[3]
  Potency: inactive
[4]
  Potency: inactive
[5]
  Potency: inactive

## NS(=O)(=O)c1cc2c(cc1Cl)NC(C1CC3C=CC1C3)NS2(=O)=O (stereo not drawn)
[1]
  Potency: inactive
[2]
  Potency: inactive
[3]
  Potency: inactive
[4]
  Potency: inactive

## CC(=O)Oc1ccc(C(=C2CCCCC2)c2ccc(OC(C)=O)cc2)cc1
[1]
  Potency: inactive
[2]
  Potency: inactive
[3]
  Potency: inactive
[4]
  Potency: inactive

## CCN(CC)CC(=O)OCC(=O)[C@@]1(O)CC[C@H]2[C@@H]3CCC4=CC(=O)CC[C@]4(C)[C@H]3[C@@H](O)C[C@@]21C
[1]
  Potency: inactive
[2]
  Potency: inactive
[4]
  Potency: inactive

## N[C@@H](CSCCCO)C(=O)O
[1]
  Potency: inactive
[2]
  Potency: inactive
[3]
  Potency: inactive
[4]
  Potency: inactive

## CC(=O)/C=C/C=C1/C2CCC(C2)C1(C)C (stereo not drawn)
[1]
  Potency: inactive
[2]
  Potency: inactive
[3]
  Potency: inactive
[4]
  Potency: inactive

## COc1cc(C(=O)OCCCN2CCCN(CCCOC(=O)c3cc(OC)c(OC)c(OC)c3)CC2)cc(OC)c1OC
[1]
  Potency: 11.2 µM (active)
[2]
  Potency: inactive
[4]
  Potency: inactive

## CN1C[C@H](C(=O)N[C@]2(C)O[C@@]3(O)[C@@H]4CCCN4C(=O)[C@H](Cc4ccccc4)N3C2=O)C[C@@H]2c3cccc4[nH]cc(c34)C[C@H]21
[1]
  Potency: inactive
[2]
  Potency: inactive
[4]
  Potency: inactive

## Cn1c(=O)c2c(ncn2C)n(C)c1=O
[1]
  Potency: inactive
[2]
  Potency: inactive
[4]
  Potency: inactive

## CC[C@H](c1ccc(O)cc1)[C@@H](CC)c1ccc(O)cc1
[1]
  Potency: inactive
[2]
  Potency: inactive
[4]
  Potency: inactive

## C[C@@H]1C[C@H]2[C@@H]3CCC4=CC(=O)C=C[C@]4(C)[C@@]3(Cl)[C@@H](O)C[C@]2(C)[C@@]1(OC(=O)c1ccco1)C(=O)CCl
[1]
  Potency: inactive
[2]
  Potency: inactive
[3]
  Potency: inactive
[4]
  Potency: inactive

## NC(=O)c1ncn([C@@H]2O[C@H](CO)[C@@H](O)[C@H]2O)c1N
[1]
  Potency: inactive
[2]
  Potency: inactive
[4]
  Potency: inactive

## CCCCC/C=C\C/C=C\CCCCCCCC(=O)NC(C)c1ccccc1 (stereo not drawn)
[1]
  Potency: inactive
[2]
  Potency: inactive
[3]
  Potency: inactive
[4]
  Potency: inactive

## CCN(CCCCOC(=O)c1ccc(OC)c(OC)c1)C(C)Cc1ccc(OC)cc1 (stereo not drawn)
[1]
  Potency: 11.2 µM (active)
[2]
  Potency: inactive
[4]
  Potency: inactive

## CC(C)[C@@H]1CC[C@@H](C)CC1=O
[1]
  Potency: inactive
[2]
  Potency: inactive
[4]
  Potency: inactive

## OC(CCN1CCCCC1)(c1ccccc1)C1CC2C=CC1C2 (stereo not drawn)
[1]
  Potency: inactive
[2]
  Potency: inactive
[3]
  Potency: inactive
[4]
  Potency: inactive

## N=C(N)c1ccc2cc(OC(=O)c3ccc(N=C(N)N)cc3)ccc2c1
[1]
  Potency: inactive
[2]
  Potency: inactive
[4]
  Potency: inactive

## CCCSS/C(CCO)=C(\C)N(C=O)Cc1cnc(C)nc1N
[1]
  Potency: inactive
[2]
  Potency: inactive
[3]
  Potency: inactive
[4]
  Potency: inactive

## CCN(CCCc1ccccc1)CCCc1ccccc1
[1]
  Potency: inactive
[2]
  Potency: inactive
[4]
  Potency: inactive

## CN(C)c1ccc(C(=C2C=CC(=[N+](C)C)C=C2)c2ccc(N(C)C)cc2)cc1
[1]
  Potency: 1 µM (active)
[3]
  Potency: 1.12 µM (active)

## CNC[C@H](O)c1ccc(O)c(O)c1
[1]
  Potency: inactive
[3]
  Potency: inactive
[4]
  Potency: inactive

## COc1ccc2[nH]c(S(=O)Cc3ncc(C)c(OC)c3C)nc2n1 (stereo not drawn)
[1]
  Potency: 20 µM (active)
[2]
  Potency: inactive
[4]
  Potency: inactive

## CC(=O)[C@H]1CC[C@H]2[C@@H]3CC=C4C[C@@H](O)CC[C@]4(C)[C@H]3CC[C@]12C
[1]
  Potency: inactive
[2]
  Potency: inactive
[4]
  Potency: inactive

## COc1ccc(-n2nc(CCC(=O)N(C)O)cc2-c2ccc(Cl)cc2)cc1
[1]
  Potency: inactive
[4]
  Potency: inactive

## N=C(N)c1ccc(OCCCOc2ccc(C(=N)N)cc2)cc1
[2]
  Potency: inactive

## CCCC(=O)O[C@]1(C(=O)CCl)[C@@H](C)C[C@H]2[C@@H]3CCC4=CC(=O)C=C[C@]4(C)[C@@]3(F)C(=O)C[C@@]21C
[1]
  Potency: inactive
[2]
  Potency: inactive
[4]
  Potency: inactive

## Oc1ccc(Cl)cc1Cc1cc(Cl)ccc1O
[2]
  Potency: inactive

## FC(F)(F)C(F)(F)C(F)(F)C(F)(F)C(F)(F)C(F)(F)C(F)(F)C(F)(F)Br
[1]
  Potency: inactive
[2]
  Potency: inactive
[4]
  Potency: inactive

## CCCCOc1cc(C(=O)OCCN(CC)CC)ccc1N
[1]
  Potency: inactive
[4]
  Potency: inactive

## CCN(CC)CCCN(c1ccccc1)C1Cc2ccccc2C1
[1]
  Potency: 17.8 µM (active)
[4]
  Potency: inactive

## Cc1cc2nc3ccc(=[N+](C)C)cc-3sc2cc1N
[1]
  Potency: 14.1 µM (active)
[3]
  Potency: 17.8 µM (active)

## O=C(Nc1ccc([N+](=O)[O-])cc1Cl)c1cc(Cl)ccc1O
[1]
  Potency: 0.501 µM (active)
[3]
  Potency: 2 µM (active)
[4]
  Potency: 1.58 µM (active)

## OCc1cc(C(O)CNCCCCCCOCCCCc2ccccc2)ccc1O (stereo not drawn)
[1]
  Potency: inactive
[4]
  Potency: inactive

## COc1ccc(CCN(C)CCCC(C#N)(c2cc(OC)c(OC)c(OC)c2)C(C)C)cc1OC (stereo not drawn)
[2]
  Potency: inactive
[3]
  Potency: inactive

## COc1ccc(-c2nc3ccc(C4=NNC(=O)CC4C)cc3[nH]2)cc1 (stereo not drawn)
[1]
  Potency: inactive
[3]
  Potency: inactive
[4]
  Potency: inactive

## Clc1ccccc1C(c1ccccc1)(c1ccccc1)n1ccnc1
[2]
  Potency: inactive

## CN(C)CCC(c1ccccc1)c1ccccn1 (stereo not drawn)
[2]
  Potency: inactive
[3]
  Potency: inactive
[4]
  Potency: inactive

## CC1=C(C(=O)OC(C)C)C(c2cccc([N+](=O)[O-])c2)C(C(=O)OC2CN(C(c3ccccc3)c3ccccc3)C2)=C(N)N1 (stereo not drawn)
[2]
  Potency: inactive
[3]
  Potency: inactive

## CCCCOc1cc(C(=O)NCCN(CC)CC)c2ccccc2n1
[1]
  Potency: 14.1 µM (active)
[4]
  Potency: inactive
[5]
  Potency: inactive

## C1CCC(C(CC2CCCCN2)C2CCCCC2)CC1 (stereo not drawn)
[1]
  Potency: 25.1 µM (active)
[3]
  Potency: 10 µM (active)

## C[n+]1cc2c3c(ccc2c2ccc4cc5c(cc4c21)OCO5)OCO3
[2]
  Potency: 8.91 µM (active)

## OC[C@H]1O[C@@H](n2cnc3c(=S)nc[nH]c32)[C@H](O)[C@@H]1O
[1]
  Potency: inactive
[3]
  Potency: inactive

## C#C[C@]1(O)CC[C@H]2[C@@H]3CCc4cc(O)ccc4[C@H]3CC[C@@]21C
[1]
  Potency: inactive
[4]
  Potency: inactive

## CC(=O)Oc1ccc(C2(c3ccc(OC(C)=O)cc3)Oc3ccccc3NC2=O)cc1
[2]
  Potency: inactive
[3]
  Potency: inactive
